Source: PubChem (NMMLSC)
Only some compounds are listed: those with a hit (about 2.9% of all), similar ones and a draw of the others.
MEKK2mut PB1 HTS: MEK5 binding signal on mutant MEKK2 PB1, primary screen, biochemical, multiplex bead flow cytometry, Alexa488-MEK5; Alexa488-MEK5 binding to MEKK2 mutant; 0.35% of 290,000 active; percent response, % at 10 µM; in the data active means percent response above about 24%, passing the limit was not always enough
GRK2 aptamer HTS: compounds blocking aptamer binding on GRK2 – biochemical, human GRK2, bead flow cytometry, HTS, primary screen. inhibition of aptamer binding, % at 10 µM. 0.59% of 330,000 active. Beta-adrenergic receptor kinase 1 (Homo sapiens), P25098. FAM-aptamer displacement from GRK2;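 active means inhibition of aptamer binding above 40%, roughly 3 SD of noise, on plates passing a quality check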;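 further: median bead fluorescence of bound FAM aptamer so fluorescent compounds give negative values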
MEKK2wt PB1 HTS: modulators of MEK5 binding to wildtype MEKK2, primary screen, biochemical, multiplex bead flow cytometry, Alexa488-MEK5; Mitogen-activated protein kinase kinase kinase 2 (Homo sapiens), Q9Y2U5; Alexa488-MEK5 binding to MEKK2 WT; actives lie on both sides; binding response (% of control), % at 10 µM; 1.1% of 290,000 active; in the data active means binding response below about 67% or above about 130%
Beta2AR agonist: beta2AR agonists driving receptor internalization, primary screen, cell-based, FAP fluorogen, flow cytometry. Beta-2 adrenergic receptor (Homo sapiens), P07550. Am2.2-beta2AR cells. response, % (no concentration beside the values). 0.43% of 340,000 active. AID 504454, 2011;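 active means response above a set limit, near 3 SD of response in nonfluorescent compounds, cut at about 42% in these data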
Target sequence (P07550 whole entry, looked up): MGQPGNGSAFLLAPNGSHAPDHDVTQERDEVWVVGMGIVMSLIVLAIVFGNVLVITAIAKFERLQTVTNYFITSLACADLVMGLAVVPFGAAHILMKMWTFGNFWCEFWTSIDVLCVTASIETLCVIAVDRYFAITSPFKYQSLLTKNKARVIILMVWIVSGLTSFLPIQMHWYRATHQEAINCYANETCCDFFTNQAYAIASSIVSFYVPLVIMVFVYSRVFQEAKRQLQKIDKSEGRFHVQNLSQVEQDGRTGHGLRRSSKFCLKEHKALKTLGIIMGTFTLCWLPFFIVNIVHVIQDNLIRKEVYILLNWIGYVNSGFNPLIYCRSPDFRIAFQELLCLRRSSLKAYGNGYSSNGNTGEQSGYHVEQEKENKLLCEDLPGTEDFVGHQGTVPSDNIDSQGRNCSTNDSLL
MEKK3 PB1 HTS: modulators of MEKK3-MEK5 PB1 binding, primary screen, biochemical, wildtype MEKK3, multiplex bead flow cytometry, Alexa488-MEK5 | bead-based flow cytometry, Alexa488-MEK5 binding to MEKK3; actives lie on both sides; 0 = blocked by unlabeled MEK5, 100 = vehicle | binding response (% of control), % at 10 µM | Mitogen-activated protein kinase kinase kinase 3 (Homo sapiens), Q99759 | 1.4% of 290,000 active;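 active means binding response more than 3 SD above or below the average of its plate-row segment, actives on both sides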;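 further: Alexa488 bead fluorescence after subtracting the streptavidin-only scavenger bead signal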
* marks the source's active call; other numbers are inactive results; · = not tested or not shown.

SMILES | MEKK2mut PB1 HTS | GRK2 aptamer HTS | MEKK2wt PB1 HTS | Beta2AR agonist | MEKK3 PB1 HTS
CCC(CO)(C(=O)OC1CC2CCC(C1)N2C)c1ccccc1 (stereo not drawn) | 10 | 2 | 116 | 4 | 109
Cc1cccc(N2C(=O)NC(=O)/C(=C\C=C\c3ccco3)C2=O)c1 | -3 | 4 | 94 | 69* | 99
CCOP(=S)(OCC)N1CC1 | · | · | · | 0 | ·
O=c1c2ccccc2[nH]c(=S)n1-c1ccc2c(c1)OCCO2 | 9 | 1 | 102 | -9 | 100
CC(C)(O)/C=C/C(=O)C(C)(O)C1C(O)CC2(C)C3CC=C4C(C=C(O)C(=O)C4(C)C)C3(C)C(=O)CC12C (stereo not drawn) | · | · | · | 42* | ·
O=[N+]([O-])c1ccc(Cl)c([N+](=O)[O-])c1 | · | 3 | · | 59* | ·
CC(=O)OC(C)(C)/C=C/C(=O)[C@](C)(O)C1[C@H](O)C[C@@]2(C)C3CC=C4C(C[C@H](O)C(=O)C4(C)C)[C@]3(C)C(=O)C[C@]12C (stereo partly drawn) | · | 0 | · | 66* | ·
O=C1NC(=O)N(c2ccccc2)C(=O)/C1=C/C=C/c1ccco1 | -2 | 6 | 91 | 59* | 94
C=CCN1C(=O)NC(=O)/C(=C/C=C/c2ccccc2)C1=O | 5 | · | 100 | 75* | 104
CN(C)c1ccc(/C=C/C=C2/C(=O)NC(=O)N(c3ccccc3)C2=O)cc1 | -8 | · | 97 | -603 | 107
Cc1ccc(/C=C2/C(=O)NC(=O)N(Cc3ccc(F)cc3)C2=O)o1 | 6 | 0 | 101 | · | 101
Cc1ccc(N2C(=O)NC(=O)/C(=C\C=C\c3ccco3)C2=O)cc1C | -1 | 7 | 99 | 60* | 104
O=C1NC(=O)N(CCc2ccc(F)cc2)C(=O)/C1=C\C=C\c1ccccc1 | -15 | · | 81 | 10 | 92
Cc1ccc(/C=C2\C(=O)NC(=O)N(Cc3ccccc3Cl)C2=O)o1 | -15 | 1 | 68 | 59* | 61
O=[N+]([O-])c1ccc(O)c([N+](=O)[O-])c1 | 6 | 0 | 115 | 9 | 109
COC(=O)C1=C(c2ccc(F)cc2F)C[C@@H]2CC[C@H]1N2C(=O)NCc1ccc(C(F)(F)F)cc1 | · | 2 | · | -13 | ·
O=C1NC(=O)N(Cc2ccccc2)C(=O)/C1=C\C=C\c1ccco1 | 6 | 17 | 98 | 67* | 103
Cc1nc(N2CCN(Cc3ccc4c(c3)OCO4)CC2)[nH]c(=O)c1C | -3 | · | 101 | 23 | 103
Brc1ccc(Oc2cc(Br)c(Br)cc2Br)c(Br)c1 | · | 0 | · | 11 | ·
O=c1[nH]oc2c1CCNC2 | · | 4 | · | 1 | ·
CC(C)c1oc(=O)cc2c1[C@@H](O)[C@H]1OC(=O)[C@@]3(C)CC[C@@H](O)[C@@]2(C)C13 (stereo partly drawn) | 3 | 4 | 99 | 84* | 111
COC(=O)C1=C(c2ccc(F)cc2OCc2ccccc2)C[C@@H]2CC[C@H]1N2C(=O)N1CCOCC1 | · | 4 | · | -2 | ·
CN1C(=O)/C(=C/C=C/c2ccco2)C(=O)NC1=S | -5 | 2 | 80 | 58* | 95
Cc1ccc(N2C(=O)NC(=O)/C(=C\C=C\c3ccco3)C2=O)cc1 | -13 | 25 | 96 | 69* | 96
COc1ccccc1N=Cc1c(O)n(C)c(=O)n(C)c1=O | · | 2 | · | 1 | ·
COc1ccc(Cl)cc1N=Cc1c(O)n(C)c(=O)n(C)c1=O | 1 | 1 | 100 | 57* | 104
Cc1cccc(N2C(=O)NC(=O)/C(=C\c3cccn3-c3ccc(Cl)cc3)C2=O)c1 | 1 | 0 | 102 | 14 | 102
CN1/C(=C\C=C\C2=[N+](C)c3ccc4ccccc4c3C2(C)C)C(C)(C)c2ccccc21 | -21 | 84* | · | · | 89
C=C(C)[C@@H]1[C@H]2OC(=O)[C@H]1[C@]1(O)C[C@H]3O[C@]34C(=O)O[C@H]2[C@]14C | · | · | · | -5 | ·
CC(C)c1oc(=O)cc2c1[C@@H](O)[C@H]1OC(=O)[C@@]3(C)C[C@@H](O)[C@@H](O)[C@@]2(C)C13 (stereo partly drawn) | -7 | 4 | 88 | 75* | 83
